# Measured values: PubChem BioAssay (NCATS)
# Values joined by “and” are separate entries in the source; they are usually repeats but may differ in a detail not shown here. Equal entries are not always repeated. Records with an inconclusive call do not appear. Active and inactive are the calls of the source. The call rests on the fitted dose curve; in most records, active means well fitted curve in the direction sought with a large enough effect in the signal ratio, with a control signal flat; inconclusive means small, poorly fitted or top-dose-only effect, or a change in a side signal; inactive means no such curve, though single readings can be large or run the other way; the % refers to the signal ratio.
# Target: Glucocorticoid receptor (Homo sapiens) (UniProt P04150)
# Assay: qHTS assay for small molecule agonists of glucocorticoid receptor signaling (AID 588532)
# Conditions: HeLa MMTV-bla, beta-lactamase ratio, agonist, 18 h; activation: hits give high values, percent of dexamethasone control, DMSO zero
# Text: NIH Chemical Genomics Center [NCGC] U.S. Environmental Protection Agency [EPA] National Institutes of Environmental Health Sciences [NIEHS] National Toxicology Program [NTP] NCGC Assay Overview The Glucocorticoid receptor (GR), a nuclear receptor subfamily member and its natural ligands includes […] etc. The GR is a validated drug target for inflammation. GR ligands such as dexamethasone are clinically available as anti-inflammatory drugs. Glucocorticoids implicate role in carbohydrate, protein and lipid metabolisms and programmed cell death. They are also a component of many chemotherapy regimens for the treatment of leukemias, lymphomas, and myelomas because of their role in the induction of apoptosis.
# NCGC Assay Protocol Summary Using a beta-lactamase reporter-gene under control of glucocorticoid response element (GRE), a cell-based assay [CellSensor MMTV-bla HeLa cell line assay developed by Invitrogen] was used to measure GR ligands signaling. CellSensor MMTV-bla HeLa cells were used with assay medium containing 1% charcoal/dextran treated FBS, 0.1 mM NEAA, 1 mM sodium pyruvate and 25mM HEPES. The assay was performed in clear bottom black Greiner 1536-well plates. Dexamethasone and Mifepristine were used in the screen as agonist and antagonist positive controls respectively. Library compounds were measured for their ability to stimulate the reporter gene activity. Compounds were screened in a titration series in 1536-well format. The fluorescence intensity (405 nm excitation, 460/530 nm emission) was measured using an EnVision plate reader. Data was normalized relative to Dexamethasone control (0.1 uM, 100%), and DMSO only wells (basal, 0%). Concentration-response titration points for each compound were fitted to the Hill equation yielding concentrations of half-maximal stimulation (EC50) and maximal response (efficacy) values. qHTS protocol for GR beta-lactamase assay in agonist mode [Step] [Parameter] [Value] [Description] 1. Reagent; 6 uL; 1500 cells/well 2. Incubation; 37 C for 3-5 hrs 3. Compounds; 23 nL; 0.59 nM to 92 uM 4. Controls (Dexamethasone); 23 nL, - One column with dose response, start 4.6uM, 1:3 dilutions in duplicates - Final concentrations of 0.1 uM and 2 nM in two columns 5. Incubation; 37 C for 18 hrs 6. Detection reagent; 1 uL of CCF4-dye 7. Incubation; RT for 2 hrs 8. Detection; Fluorescence; Envision plate reader
# Chain of Glucocorticoid receptor (Homo sapiens) (P04150 whole entry, looked up): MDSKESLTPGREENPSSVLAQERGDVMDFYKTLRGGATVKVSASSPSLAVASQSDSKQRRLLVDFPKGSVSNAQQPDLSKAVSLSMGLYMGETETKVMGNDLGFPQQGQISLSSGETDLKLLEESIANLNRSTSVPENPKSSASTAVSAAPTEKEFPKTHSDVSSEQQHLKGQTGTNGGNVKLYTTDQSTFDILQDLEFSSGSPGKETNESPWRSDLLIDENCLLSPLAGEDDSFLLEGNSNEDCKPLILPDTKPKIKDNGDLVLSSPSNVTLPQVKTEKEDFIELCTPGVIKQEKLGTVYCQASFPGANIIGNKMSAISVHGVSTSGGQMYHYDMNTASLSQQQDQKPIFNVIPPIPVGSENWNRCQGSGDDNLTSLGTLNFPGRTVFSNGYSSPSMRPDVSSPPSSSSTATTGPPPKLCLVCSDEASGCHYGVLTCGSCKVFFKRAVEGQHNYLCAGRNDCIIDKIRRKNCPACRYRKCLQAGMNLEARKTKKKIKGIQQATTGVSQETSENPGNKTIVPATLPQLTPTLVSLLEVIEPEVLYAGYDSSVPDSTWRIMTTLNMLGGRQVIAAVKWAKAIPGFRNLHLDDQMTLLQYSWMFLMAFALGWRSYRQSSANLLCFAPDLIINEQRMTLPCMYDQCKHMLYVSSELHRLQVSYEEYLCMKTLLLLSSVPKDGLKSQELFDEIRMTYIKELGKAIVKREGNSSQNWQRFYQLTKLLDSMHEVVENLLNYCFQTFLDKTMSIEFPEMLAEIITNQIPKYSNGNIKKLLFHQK
row,SMILES,activation
1,CCC(C)(C)c1ccc(O)c(C(C)(C)CC)c1,5.63% (inactive)
2,Nc1cnn(-c2ccccc2)c(=O)c1Cl,-1.22% (inactive)
3,CCOC(=O)C(C)OC(=O)c1cc(Oc2ccc(C(F)(F)F)cc2Cl)ccc1[N+](=O)[O-] (stereo not given),2.93% (inactive)
4,CCOC(=O)Nc1cccc(OC(=O)Nc2ccccc2)c1,-3.53% (inactive)
5,Cc1nc(N(C)C)nc(OC(=O)N(C)C)c1C,1.95% (inactive)
6,O=C(O)[C@@H]1[C@H](C(=O)O)[C@@]2(Cl)C(Cl)=C(Cl)[C@]1(Cl)C2(Cl)Cl,-1.44% (inactive)
7,CC1COC(Cn2cncn2)(c2ccc(Oc3ccc(Cl)cc3)cc2Cl)O1 (stereo not given),-11.8% (inactive)
8,C#CCN1C(=O)COc2cc(F)c(N3C(=O)C4=C(CCCC4)C3=O)cc21,-6.94% (inactive)
9,O=C(NC(=O)c1c(F)cccc1F)Nc1cc(Cl)c(OC(F)(F)C(F)F)c(Cl)c1,12.6% (inactive)
10,CCC[CH2][Sn]([CH2]CCC)([O]C(C)=O)[O]C(C)=O,-12.8% (inactive)
11,CCOP(=O)(OCC)SCS(=O)(=O)C(C)(C)C,-1.34% (inactive)
12,COc1nn(C(=O)NS(=O)(=O)c2ccccc2OC(F)(F)F)c(=O)n1C,-3.65% (inactive)
13,COC(=O)c1ccccc1CS(=O)(=O)NC(=O)Nc1nc(OC)cc(OC)n1,-0.772% (inactive)
14,CC(C)N(C(=O)SCC(Cl)=C(Cl)Cl)C(C)C,18.5% (inactive)
15,Cc1cc(C)nc(NC(=O)NS(=O)(=O)c2ccccc2C(=O)OC2COC2)n1,10.1% (inactive)
16,O=[N+]([O-])c1ccc(Cl)c([N+](=O)[O-])c1,0.437% (inactive)
17,CC(C)[C@@H](Nc1ccc(C(F)(F)F)cc1Cl)C(=O)OC(C#N)c1cccc(Oc2ccccc2)c1 (stereo not given in full),-3.97% (inactive)
18,FC(F)(F)c1ccc(Cl)cc1,4.86% (inactive)
19,CCc1cc(C)cc(CC)c1-c1c(OC(=O)C(C)(C)C)n2n(c1=O)CCOCC2,-0.342% (inactive)
20,O=C(O)C(F)(F)C(F)(F)C(F)(F)C(F)(F)C(F)(F)C(F)(F)C(F)(F)C(F)(F)F,-0.386% (inactive) and 5.13% (inactive)

row,SMILES,activation
1,C1=Cc2cccc3cccc1c23,-9.46% (inactive)
2,CCSCc1ccccc1OC(=O)NC,1.02% (inactive)
3,C#CCN1CC(=O)N(COC(=O)[C@@H]2[C@@H](C=C(C)C)C2(C)C)C1=O,-0.459% (inactive)
4,S=C([S-])NCCNC(=S)[S-].[Mn+2],-3.05% (inactive)
5,CCOP(=O)(NC(C)C)Oc1ccc(S(C)=O)c(C)c1 (stereo not given),-7.67% (inactive)
6,Clc1ccc(C2(Cn3cncn3)CC(Br)CO2)c(Cl)c1 (stereo not given),-0.813% (inactive)
7,OC(c1ccc(Cl)cc1)(c1ccc(Cl)cc1)C(Cl)(Cl)Cl,4.22% (inactive)
8,COP(=O)(OC)OC(Br)C(Cl)(Cl)Br (stereo not given),-8% (inactive)
9,CO/N=C(/C(=O)OC)c1ccccc1COc1ccccc1C,-0.293% (inactive)
10,CCNc1nc(NCC)nc(SC)n1,-3.89% (inactive)
11,CC(C)CCCCCCOC(=O)c1ccccc1C(=O)OCCCCCCC(C)C,9.1% (inactive)
12,CN1COCN(Cc2cnc(Cl)s2)/C1=N\[N+](=O)[O-],-3.49% (inactive)
13,C=C(C)C(=O)OCC(CC)CCCC (stereo not given),-12.2% (inactive)
14,Oc1ccc(C(c2ccc(O)cc2)(C(F)(F)F)C(F)(F)F)cc1,-15.3% (inactive)
15,O=C(O)C(F)(F)C(F)(F)C(F)(F)C(F)(F)C(F)(F)C(F)(F)C(F)(F)C(F)(F)C(F)(F)F,-0.443% (inactive)
16,CC1(C)CC/C(=C\c2ccc(Cl)cc2)C1(O)Cn1cncn1 (stereo not given),-0.523% (inactive)
17,CCOP(=O)(O)C(N)=O,4.17% (inactive)
18,O=C(O)c1nc(Cl)ccc1Cl,-4.22% (inactive) and 6.64% (inactive)
19,CCCCOCCOC(C)=O,-12.9% (inactive)
20,C=CC(=O)OCC(CC)(COC(=O)C=C)COC(=O)C=C,-13.7% (inactive)
